The full ranking holds about 33,000 sequences; the median of “E-score (-0.5 to 0.5)” is about -0.016, and the highest 2% start at about 0.3. This is one part of a sample in which the highest values are shown more often than they occur.
Biological target: T1, Yer184c (UniProt P39961)
T1 sequence: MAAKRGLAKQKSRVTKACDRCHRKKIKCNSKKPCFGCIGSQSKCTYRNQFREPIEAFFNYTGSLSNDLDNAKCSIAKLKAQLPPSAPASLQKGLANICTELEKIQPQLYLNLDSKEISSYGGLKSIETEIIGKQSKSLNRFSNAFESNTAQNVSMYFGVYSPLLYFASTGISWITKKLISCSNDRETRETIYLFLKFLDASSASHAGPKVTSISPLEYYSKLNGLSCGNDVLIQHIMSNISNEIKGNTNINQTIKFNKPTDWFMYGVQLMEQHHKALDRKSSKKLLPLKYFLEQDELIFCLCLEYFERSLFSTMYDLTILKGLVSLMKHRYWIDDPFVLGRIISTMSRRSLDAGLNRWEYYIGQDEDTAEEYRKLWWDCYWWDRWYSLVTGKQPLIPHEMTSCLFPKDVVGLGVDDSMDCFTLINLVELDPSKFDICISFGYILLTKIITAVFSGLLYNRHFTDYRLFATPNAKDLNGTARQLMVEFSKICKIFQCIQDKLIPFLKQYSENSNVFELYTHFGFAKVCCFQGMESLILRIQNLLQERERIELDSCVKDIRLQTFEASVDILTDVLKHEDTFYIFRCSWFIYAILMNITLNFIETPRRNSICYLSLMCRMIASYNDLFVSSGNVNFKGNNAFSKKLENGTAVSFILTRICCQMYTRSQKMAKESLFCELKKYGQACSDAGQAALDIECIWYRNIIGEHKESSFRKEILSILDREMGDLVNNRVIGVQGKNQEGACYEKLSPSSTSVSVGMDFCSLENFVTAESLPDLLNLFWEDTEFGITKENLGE
Experiment: PBM E-score (8-mer binding enrichment) (E-score (-0.5 to 0.5)); higher = stronger / more preferred TF binding
Conditions: protein concentration: 100 nM; construct: GST-full length
Method in brief: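 Using PURExpress in vitro transcription/translation, GST-tagged yeast transcription factors were made in full-length or DNA-binding-domain form. These were applied at about 100-200 nM to double-stranded universal all-10-mer Agilent arrays, and bound protein was detected with fluorescent anti-GST. Scans were normalised with masliner before the Universal PBM Analysis Suite assigned E-scores to ungapped eight-base words pooled with their reverse complements.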

| Sequence | PBM E-score |
| --- | --- |
| TAAGCACA | 0.189 |
| AACGCCTG | -0.104 |
| GGTCCGTA | 0.178 |
| GGCCGGTA | 0.248 |
| AGATTAGG | -0.068 |
| CGCGGAGC | 0.171 |
| CGGCCACA | 0.194 |
| ATAGTCGA | 0.0238 |
| ATCGCGGA | -0.00991 |
| TCTCGGCA | 0.35 |
| AGACGGAA | 0.277 |
| ACTTCCGC | 0.166 |
| ACAATCGT | -0.28 |
| CGCCGAAA | 0.293 |
| AACTCCGC | -0.0142 |
| ATTTATCA | 0.258 |
| ACTAGCAC | -0.174 |
| ATATTTCA | 0.201 |
| AGTCGGCC | 0.135 |
| TATGTACA | -0.0329 |
| CTCCGGAA | 0.402 |
| GGCGATTA | 0.0843 |
| CCGGGTAA | 0.348 |
| GAACGCGC | 0.163 |
| AATATATG | 0.153 |

| Sequence | PBM E-score |
| --- | --- |
| GCGCCGCC | 0.122 |
| CCCTAGAC | -0.189 |
| AGCTCCGG | 0.313 |
| ACCCGGCT | 0.22 |
| CACGGCCA | 0.131 |
| CGATCTGC | 0.0352 |
| AACAATAA | 0.255 |
| AGCCGGGA | 0.311 |
| AAAATTAC | 0.127 |
| CCAAGGTC | -0.16 |
| GCCGAACC | 0.323 |
| AAATATGC | 0.0299 |
| AATTCGGT | 0.301 |
| CCGCGGGC | 0.25 |
| CTTCCGTC | 0.209 |
| ATCATTCA | 0.195 |
| ATTTCGTC | -0.0283 |
| AGATCATC | 0.0775 |
| CAGCCTTA | -0.0157 |
| ACGGCTTA | 0.193 |
| GGACCGAA | 0.353 |
| GGGAACCA | -0.222 |
| ATCTCTAG | -0.118 |
| ACCGGCGC | 0.226 |
| AGGAAAAA | 0.168 |

| Sequence | PBM E-score |
| --- | --- |
| ACGGATTC | 0.197 |
| GCCGCGGA | 0.386 |
| ATTCGGTC | 0.244 |
| GGGAAAAC | -0.00619 |
| CATAGCAG | -0.293 |
| AGGCGATG | -0.0512 |
| CATGGTGC | -0.169 |
| AAGGCCGA | 0.338 |
| TCCGGAGA | 0.397 |
| GAAGGGGA | -0.201 |
| CACGTTCG | -0.203 |
| GGCGCCTA | -0.0826 |
| GGGCGATA | -0.222 |
| AATCTTAG | 0.124 |
| GAAGTACA | 0.0369 |
| AGCCGAAT | 0.392 |
| TAGCAGAA | 0.0545 |
| ATTAACCA | -0.114 |
| GCAGAGCA | 0.0245 |
| CAATTCAG | -0.0853 |
| ATTCCCAC | -0.171 |
| ACTGGCGG | -0.0142 |
| CCGAACTC | 0.246 |
| CCGAATCA | 0.233 |
| CAATCTGC | -0.14 |

| Sequence | PBM E-score |
| --- | --- |
| ATCAAGTG | -0.132 |
| CCTCTTCG | -0.00118 |
| AGTGAGCA | -0.0113 |
| GCCTTACA | -0.205 |
| CAATCCTC | -0.113 |
| ATAAAAAC | 0.305 |
| GCTTTCGA | -0.0696 |
| AACTCGGC | 0.273 |
| TCCGAGCA | 0.329 |
| AGCCGGCC | 0.333 |
| ATTCGGAG | 0.205 |
| CTTCGGTC | 0.309 |
| CCTTCTAG | -0.237 |
| CCGAAGAA | 0.345 |
| GTCCGGTA | 0.206 |
| GGGCAGGA | -0.269 |
| TCCGTTAA | 0.305 |
| AGGTTATC | -0.0359 |
| ACCGGACT | 0.101 |
| CCGAAAAA | 0.371 |
| CCGAACCG | 0.329 |
| CGGAAAAA | 0.394 |
| CCGAAAAC | 0.243 |
| ATACGACC | -0.182 |
| CAGAGCAG | -0.00548 |

| Sequence | PBM E-score |
| --- | --- |
| ATCAGTAA | 0.166 |
| ATCCCGGA | 0.274 |
| GTAAGCGA | 0.00236 |
| GCATTCCC | -0.182 |
| TATAAAAA | 0.373 |
| TACGCTAA | 0.0349 |
| ATTCGGAA | 0.353 |
| GATTGGCC | -0.0975 |
| ATTTCCGC | 0.307 |
| CCGGTTTC | 0.244 |
| CAAATCGC | -0.0704 |
| CGGCATGA | 0.313 |
| ATCGGCGC | 0.275 |
| TATCCGAA | 0.386 |
| AAAGGGAG | -0.313 |
| ACCGGATA | 0.187 |
| GCACCGGC | 0.234 |
| ATTTATCC | 0.314 |
| AGTGCCAG | -0.28 |
| AATTCCGC | 0.208 |
| GCGGGAAA | 0.223 |
| CAAGCGTC | -0.0502 |
| CCGAAAGG | 0.166 |
| AACCTAAG | -0.181 |
| CTGGGCGA | -0.206 |

| Sequence | PBM E-score |
| --- | --- |
| ATTCCGCA | 0.139 |
| ATTTGATG | 0.115 |
| ATAGAGAA | 0.103 |
| ACCCGGAG | 0.348 |
| CCGACTAG | -0.036 |
| CGCGGATA | 0.317 |
| CCCGCCGA | 0.193 |
| ATCGCCGG | 0.39 |
| AACGATGT | 0.13 |
| CGCCACCG | -0.156 |
| CAACTACC | -0.0226 |
| CCCCGGAA | 0.151 |
| GCTCCAAA | -0.0747 |
| GCTGTGCC | -0.0243 |
| AGCCGAGG | 0.336 |
| ATGCCAGA | 0.0873 |
| AGTTCCCG | 0.223 |
| ATCGCAGA | -0.132 |
| GGTTCCGA | 0.278 |
| GTTTCAGA | 0.0364 |
| CTACGGAA | 0.205 |
| ACGGATAA | 0.299 |
| GGCCGAAA | 0.398 |
| TATTCGCA | 0.0122 |
| ACCACACG | -0.164 |

| Sequence | PBM E-score |
| --- | --- |
| AATCTGTA | 0.116 |
| CGATTTCC | 0.214 |
| CCTTACCG | 0.114 |
| AGCCGGAC | 0.339 |
| CGAACCCA | -0.0147 |
| ACCCGGAC | 0.055 |
| TCGCGGAA | 0.137 |
| GGGAATCA | 0.0818 |
| AGGATAAC | -0.197 |
| CCGGGCCA | 0.14 |
| TTAGGCAA | -0.168 |
| ATAGCCGC | 0.0602 |
| GACTGGTA | 0.00991 |
| ACGGATGC | 0.203 |
| AATCGGCT | 0.349 |
| ACCGAACA | 0.259 |
| CCGGACCG | 0.353 |
| TACGGGAA | 0.142 |
| AACCGCGG | 0.372 |
| ATCTCCGC | 0.14 |
| ATCGGCAA | 0.246 |
| CACGGAAC | 0.349 |
| TCGGGTAA | 0.0925 |
| CCTAATGC | -0.233 |
| CCTCGGCA | 0.367 |
